Experimental data published in US20200071711, “MODULAR CONSTRUCTION OF SYNTHETIC GENE CIRCUITS IN MAMMALIAN CELLS USING MATHEMATICAL MODELING OF CLOSED LOOP TRANSCRIPTIONAL REPRESSORS” (Tsinghua University, published 2020).

Assays:
TALER22 = biological target: T1, TALER22 (synthetic, UniProt P14727 SEQ:1-806); assay: cell_activity; HEK293, two sites flanking CMVmini; details: tags: EYFP-2A upstream, SV40 NLS; dsDNA, one strand shown
T1 chain: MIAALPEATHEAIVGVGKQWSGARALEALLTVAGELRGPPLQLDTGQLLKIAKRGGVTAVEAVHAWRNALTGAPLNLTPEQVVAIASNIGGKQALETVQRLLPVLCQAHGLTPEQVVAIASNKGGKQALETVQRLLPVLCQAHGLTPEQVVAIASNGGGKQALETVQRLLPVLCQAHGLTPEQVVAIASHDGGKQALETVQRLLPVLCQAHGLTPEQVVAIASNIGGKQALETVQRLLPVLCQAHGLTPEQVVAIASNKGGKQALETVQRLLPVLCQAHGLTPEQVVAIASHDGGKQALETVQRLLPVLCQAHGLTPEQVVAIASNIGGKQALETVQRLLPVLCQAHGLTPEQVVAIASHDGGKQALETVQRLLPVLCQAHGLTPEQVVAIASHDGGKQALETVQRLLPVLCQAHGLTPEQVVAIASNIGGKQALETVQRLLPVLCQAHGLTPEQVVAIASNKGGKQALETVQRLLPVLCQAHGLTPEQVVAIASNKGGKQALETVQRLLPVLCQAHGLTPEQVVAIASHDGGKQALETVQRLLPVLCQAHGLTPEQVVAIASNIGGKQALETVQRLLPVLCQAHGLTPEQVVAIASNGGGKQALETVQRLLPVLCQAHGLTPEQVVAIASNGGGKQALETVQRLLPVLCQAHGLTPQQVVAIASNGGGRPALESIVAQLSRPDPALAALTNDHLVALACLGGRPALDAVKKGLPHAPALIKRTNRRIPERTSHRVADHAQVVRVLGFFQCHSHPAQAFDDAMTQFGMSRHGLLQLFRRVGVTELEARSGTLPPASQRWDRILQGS

TALER23 = biological target: T2, TALER23 (synthetic, UniProt P14727 SEQ:1-806); assay: cell_activity; HEK293, two sites flanking CMVmini; details: tags: EYFP-2A upstream, SV40 NLS; dsDNA, one strand shown
T2 chain: T1 chain

Sequence	binding signal (TALER22) [fold repression]	binding signal (TALER23) [fold repression]
TAGTCAGCACCAGGCATTT	4.66	
TCCGGATGCTCCTCTTAAT		2.2
